The text below walks through data of PubChem BioAssay (NCATS).

Results filed as inconclusive are left out. The source made the active and inactive calls. Unless noted, calls come from the whole dose curve; as a rule, active = well fitted curve in either direction with a large enough effect (not every such curve was filed as active); inconclusive = small, poorly fitted or top-dose-only effect, or another doubt; inactive = flat fitted curve, though single readings scatter.

Assay [1] has as its target Lysosomal acid glucosylceramidase (Homo sapiens) (UniProt P04062). Description: Glucocerebrosidase-p2 (AID 348; in the data active = potency below about 10 µM; note: potency is the fitted concentration of half-maximal effect). The note with it: purified GBA, blue fluorogenic substrate, 40 min. In short, it runs like this: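 Compounds titrated from 0.6 nM upwards against 0.2 nM enzyme in pH 5.9 citric acid/KH2PO4, taurocholate, tween-20; blue fluorogenic substrate 80 uM, 40 min room temperature, stopped and read Ex 365/Em 440 for AC50.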

Assay [2] can be described thus: AP1 Signaling Pathway (AID 357).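 Note: ME-180 reporter cells stimulated with EGF at its EC50 level; % is set by controls: 0 for no effect and ±100 for the full control effect.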 As to conditions: ME-180 AP-1-bla reporter, EGF-induced, beta-lactamase ratio, 5 h; at 7.69 µM (top of the series) unless noted. In short, it runs like this: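 Beta-lactamase reporter under AP-1 response element, ME-180 background. Stimulus: EC50 EGF. Compound exposure 5 h, 37 °C. Detection: CCF4, 2.5 h RT, 460/530 nm. Values: AC50 from titration.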

Assay [3] is described as follows: NFAT Signaling Pathway (AID 444).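 Note: carbachol stimulus at about its EC50 of 1 µM final; % is set by controls: 0 for no effect and ±100 for the full control effect.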 As to conditions: Jurkat NFAT-bla M1, carbachol, beta-lactamase ratio, 5 h; at 7.69 µM (top of the series) unless noted. In short, it runs like this:
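Read-out: CCF4 FRET ratio (460 nm/530 nm) after 1 h RT dye loading, used for %activity and AC50 from titration series. Cells: Jurkat NFAT-β-lactamase/M1 line, treated with compound plus 1 uM carbachol for 5 h, 37 °C.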

Assay [4] can be described thus: Stat Signaling Pathway (AID 446).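 Note: ME-180 cervical cancer cells given 40 pM IL-6 alongside compound; SIE-controlled beta-lactamase reporter measured as 460/530 nm FRET emission ratio; % is set by controls: 0 for no effect and ±100 for the full control effect.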 The note with it: ME-180 (cervical carcinoma) SIE beta-lactamase reporter, IL-6 stimulated, 5 h; at 7.69 µM (top of the series) unless noted. In short, it runs like this:
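ME-180 cells carrying a SIE-driven beta-lactamase reporter are stimulated with 40 pM IL-6 for 5 h at 37C in the presence of compound. The 460/530 nm FRET substrate ratio is read after 2.5 h at RT. Data are normalised to 300 pM IL-6 and to 125 nM JAK inhibitor controls.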

Assay [5] deals with Glucocorticoid receptor (Homo sapiens) (UniProt P04150). Briefly: GR-EFC Redistribution (AID 451; calls by dose curve; note: potency is the fitted concentration of half-maximal effect). The note with it: CHO-K1 GR-EFC translocation, beta-gal luminescence, 2 h. In short, it runs like this:
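Translocation of GR-ED fusion to nuclear EA restores b-gal, read by luminescence after 1 h room-temperature detection. Engineered CHO-K1 biosensor cells, 1,000/well, exposed 2 h at 37 C to titrations up to 46 uM final.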

For assay [6], the target named is Mitogen-activated protein kinase 10 (Mus musculus) (UniProt Q61831). Briefly: JNK3 AlphaScreen Assay (AID 530).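 Note: kinase came from lysate of stimulated human HepG2 cells; signal reports phosphorylation of biotinylated GST-cJun 1-79 at Ser73 with 10 µM ATP; % is set by controls: 0 for no effect and ±100 for the full control effect.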 As to conditions: JNK3 lysate, c-Jun phosphorylation; series mostly up to 57.1 µM. In short, it runs like this: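 Compound titrations were preincubated 15 minutes at room temperature with substrate, antibody and pre-activated JNK3-containing HepG2 lysate. Reactions were started with 10 uM ATP and stopped with EDTA-containing bead buffer for AlphaScreen detection.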
In general terms: Bead proximity is the source of the signal in Alpha formats.

The target of assay [7] is 3',5'-cyclic-AMP phosphodiesterase 4B (Homo sapiens) (UniProt Q07343). Briefly: qHTS Assay for Inhibitors of PDE-IV (AID 607; active = well fitted activation curve with a large enough effect in the main read-out, with a control signal flat, not every such curve was filed as active; note: % of control where 0% means no effect). The note with it: HEK293 ACTOne CNG channel cells, membrane potential fluorescence; series mostly up to 22.9 µM. In short, it runs like this: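 HEK293 ACTOne cells with CNG channel (1000/well), endogenous PDE4; membrane potential dye, compounds up to 22.9 uM final. Fluorescence Ex 535/Em 590; RO 20-1724 (100 uM final) as reference.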
On the technique in general: qHTS replaces the single test concentration by a dilution series.

A short description of assay [8]: qHTS Assay for Lipid Storage Modulators (AID 1519; calls by dose curve). As to conditions: Drosophila S3 cells, BODIPY lipid droplet/cell ratio, laser cytometry, cells loaded with oleic acid; for activity change, negative = inhibition: at 57.5 µM (top of the series). In short, it runs like this: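 Cells seeded at 5,000 per well were treated with compounds over a concentration series and loaded with oleic acid (400 uM, as added). Lipid droplet fluorescence (488 nm excitation, 500-530 nm channel) was read by laser-scanning cytometry and normalized to 20 uM Triacsin C.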

A short description of assay [9]: Primary qHTS for small molecule stabilizers of the endoplasmic reticulum resident proteome: Secreted ER Calcium Modulated Protein (SERCaMP) assay (AID 1508630; active = well fitted inhibition curve with a large enough effect; note: % is set by controls: 0 for no effect and ±100 for the full control effect). The note with it: SH-SY5Y GLuc-SERCaMP (Gaussia luciferase released on ER calcium loss) secretion, thapsigargin, luminescence; series mostly up to 38.4 µM. In short, it runs like this: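 GLuc-SERCaMP-expressing SH-SY5Y cells, pretreated 16 h with compound, are challenged with thapsigargin to empty ER calcium stores; after 4 h, coelenterazine is added directly to the medium and luminescence is imaged.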

Setting [10] is: measured here: cell count channel max response.
Setting [11] is: measured here: lipid channel max response.

Chain of Glucocorticoid receptor (Homo sapiens) (P04150 whole entry, looked up, the tested form may be a part): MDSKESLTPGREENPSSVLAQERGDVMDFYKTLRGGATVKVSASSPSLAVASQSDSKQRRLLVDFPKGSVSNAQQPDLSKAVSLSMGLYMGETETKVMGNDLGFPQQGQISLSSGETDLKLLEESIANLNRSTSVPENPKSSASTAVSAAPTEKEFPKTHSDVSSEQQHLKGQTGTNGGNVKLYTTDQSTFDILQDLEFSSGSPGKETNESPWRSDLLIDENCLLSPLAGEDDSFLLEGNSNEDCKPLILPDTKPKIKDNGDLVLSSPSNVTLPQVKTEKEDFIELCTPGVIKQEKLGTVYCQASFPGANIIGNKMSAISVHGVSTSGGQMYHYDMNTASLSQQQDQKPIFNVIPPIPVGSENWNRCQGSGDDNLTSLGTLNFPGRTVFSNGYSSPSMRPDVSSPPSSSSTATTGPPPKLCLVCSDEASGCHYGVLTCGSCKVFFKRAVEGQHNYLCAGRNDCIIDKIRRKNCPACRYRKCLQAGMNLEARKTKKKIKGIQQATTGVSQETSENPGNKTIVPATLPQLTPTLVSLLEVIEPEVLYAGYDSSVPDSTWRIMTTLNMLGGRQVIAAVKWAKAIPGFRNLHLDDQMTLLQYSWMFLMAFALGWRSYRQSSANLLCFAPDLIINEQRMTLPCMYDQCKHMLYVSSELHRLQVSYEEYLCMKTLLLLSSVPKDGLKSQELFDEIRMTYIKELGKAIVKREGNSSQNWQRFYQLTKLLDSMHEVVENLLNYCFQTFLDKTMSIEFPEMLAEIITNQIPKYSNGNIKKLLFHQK
Chain of 3',5'-cyclic-AMP phosphodiesterase 4B (Homo sapiens) (Q07343 whole entry, looked up): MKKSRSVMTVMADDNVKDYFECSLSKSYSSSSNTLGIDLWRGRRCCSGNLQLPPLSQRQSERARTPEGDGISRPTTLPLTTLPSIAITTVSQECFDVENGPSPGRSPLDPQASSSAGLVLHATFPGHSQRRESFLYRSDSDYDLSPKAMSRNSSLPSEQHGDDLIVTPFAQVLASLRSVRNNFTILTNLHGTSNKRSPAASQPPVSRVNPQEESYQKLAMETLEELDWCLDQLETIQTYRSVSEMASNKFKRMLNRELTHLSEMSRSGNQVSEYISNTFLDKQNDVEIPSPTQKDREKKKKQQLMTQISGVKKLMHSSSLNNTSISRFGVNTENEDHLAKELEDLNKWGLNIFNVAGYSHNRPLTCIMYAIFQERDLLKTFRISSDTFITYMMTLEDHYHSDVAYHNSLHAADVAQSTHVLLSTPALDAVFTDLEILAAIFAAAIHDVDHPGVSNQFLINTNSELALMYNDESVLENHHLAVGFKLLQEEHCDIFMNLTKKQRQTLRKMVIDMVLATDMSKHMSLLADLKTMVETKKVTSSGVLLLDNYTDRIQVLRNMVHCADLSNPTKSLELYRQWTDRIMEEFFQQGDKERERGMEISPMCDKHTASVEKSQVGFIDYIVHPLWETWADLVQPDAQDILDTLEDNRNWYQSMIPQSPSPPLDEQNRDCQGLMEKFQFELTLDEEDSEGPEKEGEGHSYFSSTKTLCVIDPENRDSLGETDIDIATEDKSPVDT
Chain of Lysosomal acid glucosylceramidase (Homo sapiens) (P04062 whole entry, looked up): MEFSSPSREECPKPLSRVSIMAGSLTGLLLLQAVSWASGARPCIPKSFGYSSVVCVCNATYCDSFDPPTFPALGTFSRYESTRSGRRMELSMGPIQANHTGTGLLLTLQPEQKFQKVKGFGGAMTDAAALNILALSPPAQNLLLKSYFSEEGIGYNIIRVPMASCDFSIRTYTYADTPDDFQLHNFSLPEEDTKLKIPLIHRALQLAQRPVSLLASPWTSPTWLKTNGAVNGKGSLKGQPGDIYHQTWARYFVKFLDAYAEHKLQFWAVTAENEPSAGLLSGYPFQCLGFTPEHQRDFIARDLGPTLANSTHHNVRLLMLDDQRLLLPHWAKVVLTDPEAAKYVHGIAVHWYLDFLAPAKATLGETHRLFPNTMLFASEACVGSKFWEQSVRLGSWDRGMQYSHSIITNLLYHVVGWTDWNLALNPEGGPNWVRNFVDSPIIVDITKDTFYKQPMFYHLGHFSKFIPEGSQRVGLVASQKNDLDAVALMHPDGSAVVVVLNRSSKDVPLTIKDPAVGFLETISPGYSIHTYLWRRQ

With `Cn1cccc1C(=O)N1CCC2(CCN(C(=O)Nc3cccc(C#N)c3)CC2)CC1`, the Potency in [1] is > 11.4 µM (inactive); in assay [5], > 46 µM (inactive). Further, the activity change, negative = inhibition in [2] is -16.2% (inactive); in assay [3], 8.67% (inactive); in assay [8], 4.21% (inactive). Further, the activity, negative = inhibition in [4] was -3.46% (inactive). Further, the Potency result in assay [6] and in assay [7] was “inactive” each time. For the same molecule, the max response in assay [8] (setting [10]) turned out to be 4.21%; in assay [8] (setting [11]), 11.6%. Moreover, in assay [9], the outcome was inactive.

On to `N#Cc1cccc(NC(=O)N2CC[C@@]3(CCCN(C(=O)c4cnccn4)C3)C2)c1`, for which the figures for the Potency in [1] and in [5] were > 11.4 µM (inactive) and > 46 µM (inactive), respectively. Further, the activity change, negative = inhibition in [2] was -6.32% (inactive); in assay [3] it was 12.8% (inactive); in assay [8], 8.9% (inactive). Moreover, in assay [4], the activity, negative = inhibition is 3.28% (inactive). The Potency entry in [6] and in assay [7] was “inactive” throughout. The max response in assay [8] (setting [10]) came out at 14.7%; in assay [8] (setting [11]), 23.6%. For the same molecule, the result in [9] was inactive.

For `CS(=O)(=O)N1CCC2(CC1)CN(c1ccccn1)C2`, the Potency in assay [1] was > 11.4 µM (inactive); in assay [5] it was > 46 µM (inactive). The results for the activity change, negative = inhibition in assay [2], in assay [3] and in assay [8] were 2.96% (inactive), -0.983% (inactive) and 2.99% (inactive), respectively. Besides, the activity, negative = inhibition in assay [4] was 5.22% (inactive). Besides, the Potency result in assay [6] and in assay [7] was “inactive” in each case. In addition, the max response in [8] (setting [10]) amounted to 7.05%; in [8] (setting [11]) it was 10.2%. The outcome in [9] was inactive.

Regarding `COCC(=O)N1CCC[C@@]2(CCN(c3ccccn3)C2)C1`, the figures for the Potency in [1] and in assay [5] were > 11.4 µM (inactive) and > 46 µM (inactive), respectively. The figures for the activity change, negative = inhibition in assay [2], in assay [3] and in [8] were -4.6% (inactive), -11.3% (inactive) and 2.24% (inactive), respectively. Moreover, in assay [4], the activity, negative = inhibition was -4.62% (inactive). Also, the Potency entry in assay [6] and in assay [7] was “inactive” in each case. Also, the max response in assay [8] (setting [10]) was -4.94%; in [8] (setting [11]) it was -1.36%. The outcome in assay [9] was inactive.

Turning to `Cc1noc(C)c1C(=O)N1CCC2(CC1)CCN(c1ncccn1)CC2`, the Potency is > 11.4 µM (inactive) in [1] and > 46 µM (inactive) in assay [5]. Besides, the activity change, negative = inhibition is 16.2% (inactive) in assay [2], 5.74% (inactive) in [3] and 5.54% (inactive) in assay [8]. For the same molecule, the activity, negative = inhibition in assay [4] was 3.32% (inactive). For the same molecule, the Potency entry in [6] and in assay [7] was “inactive” in each case. In addition, the max response in assay [8] (setting [10]) turned out to be 6.46%; in assay [8] (setting [11]) it was 13.5%. For the same molecule, in [9], the outcome was inactive.

Take `O=C(c1ccncc1)N1CCC[C@@]2(CCN(c3ccncc3)C2)C1`: the figures for the Potency in [1] and in assay [5] were > 11.4 µM (inactive) and > 46 µM (inactive), respectively. In addition, the activity change, negative = inhibition in assay [2] was -13.7% (inactive); in assay [3], -14.9% (inactive); in [8], 3.8% (inactive). Also, in assay [4], the activity, negative = inhibition is -3.85% (inactive). In addition, the Potency entry in assay [6] and in assay [7] was “inactive” each time. Also, the max response stood at 9.21% in [8] (setting [10]) and 15% in assay [8] (setting [11]). Further, in assay [9], the outcome was inactive.

As for `COc1ccc(NC(=O)N2CC3(CCN(C(=O)c4cc(C(F)(F)F)cc(C(F)(F)F)c4)CC3)C2)cc1`, the Potency is > 11.4 µM (inactive) in [1] and > 46 µM (inactive) in assay [5]. Moreover, the activity change, negative = inhibition is -15.1% (inactive) in [2], 16% (inactive) in [3] and 2.01% (inactive) in assay [8]. Also, the activity, negative = inhibition in assay [4] is -20.2% (inactive). For the same molecule, the Potency result in assay [6] and in assay [7] was “inactive” each time. The max response in [8] (setting [10]) is 12.2%; in assay [8] (setting [11]) it was 18.4%. Moreover, the result in assay [9] was inactive.
